From PubChem BioAssay (NCI) come the findings set out here.

Some test systems named below: BT-549 breast; MDA-MB-435 melanoma; SW-620 colon; MCF7 breast; HCT-116 colon; HCC-2998 colon; KM12 colon.
Experiment in all cases: NCI-60 one-dose screen, 48 h (100 = growth as untreated, 0 = no growth, -100 = all killed)
Holding throughout (details): 10 µM unless noted

Structures are written as SMILES. About 83,000 compounds went through this panel and 20% of them were active in at least one assay; those are over-represented in the sample as a whole.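 Activity criterion: percent growth below 10, measured after cells in 96-well plates were exposed to a single compound concentration for 48 hours.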 A number with no mark means an inactive call. Activity calls are given as the source filed them.

Turning to `COC(=O)c1ccc(NC(=O)CSc2nc(-c3ccc(F)cc3)nc3ccccc23)cc1`, the growth in the experiment with BT-549 breast was 81.5%; in the experiment with MDA-MB-435 melanoma it was 68.1%; in the experiment with SW-620 colon, 79.6%; in the experiment with MCF7 breast, 61.1%; in the experiment with HCT-116 colon, 49.8%; in the experiment on HCC-2998 colon it was 102%. For the same compound, the growth in the experiment with KM12 colon was 73.9%.
Consider `CCOCc1nc2ccccc2c(=O)[nH]1`, for which the growth was 106% in the experiment on BT-549 breast; 103% in the experiment on MDA-MB-435 melanoma; 97.1% in the experiment on SW-620 colon; 94.9% in the experiment with MCF7 breast; 98% in the experiment with HCT-116 colon; 105% with HCC-2998 colon. Besides, in the experiment with KM12 colon, the growth was 103%.
Turning to `C#C[C@@]1(O)[C@@H](CO)O[C@@H](n2cc(Cl)c3c(N)ccnc32)[C@@H]1O`, the growth is 89.9% in the experiment on BT-549 breast; 75.6% with MDA-MB-435 melanoma; 54.8% in the experiment on SW-620 colon; 36.7% with MCF7 breast; 4.67% (active) in the experiment on HCT-116 colon; 85.4% in the experiment with HCC-2998 colon. Moreover, the growth with KM12 colon was 69.9%.
`Nc1c(C(=O)Nc2ccccn2)sc2nc3c(cc12)CCCC3`: the growth is 44% in the experiment with BT-549 breast; -24.6% (active) in the experiment on MDA-MB-435 melanoma; 40.2% with SW-620 colon; 24.2% with MCF7 breast; 13.6% in the experiment with HCT-116 colon; 57.1% in the experiment on HCC-2998 colon. For the same compound, the growth with KM12 colon was 30.8%.
Consider `CCOC(=O)C1CCN(S(=O)(=O)/N=C2/NC(=O)NC2=C(Cl)Cl)CC1`, for which the growth in the experiment with BT-549 breast was -9.2% (active); with MDA-MB-435 melanoma, -7.61% (active); in the experiment on SW-620 colon it was -63.9% (active); with MCF7 breast it was 16.4%; with HCT-116 colon it was 9.4% (active); in the experiment with HCC-2998 colon it was -10.1% (active). Further, the growth in the experiment with KM12 colon was 12.8%.
For the compound `COC(=O)/C=C/c1cc(OC(C)=O)c2c(c1)C(C(=O)OC)C(c1ccc(OC(C)=O)c(OC(C)=O)c1)O2` (centres undefined), the growth is -4.09% (active) in the experiment with BT-549 breast; -26.1% (active) in the experiment with MDA-MB-435 melanoma; 20.5% with SW-620 colon; 10% in the experiment on MCF7 breast; 9.77% (active) in the experiment with HCT-116 colon; 25.5% in the experiment with HCC-2998 colon. Moreover, the growth in the experiment with KM12 colon is 16.5%.
`Cc1cnc(SCc2ccc(Cl)cc2)[nH]c1=S`: the growth in the experiment with BT-549 breast was 108%; with MDA-MB-435 melanoma, 104%; in the experiment on SW-620 colon, 111%; with MCF7 breast, 95.6%; in the experiment on HCT-116 colon, 101%; in the experiment on HCC-2998 colon, 108%. Besides, in the experiment with KM12 colon, the growth is 96.3%.
With `Nc1cccc(C(=O)Nc2ccc3c(O)c(N=Nc4ccc(N=Nc5ccc(S(=O)(=O)O)cc5)cc4)c(S(=O)(=O)O)cc3c2)c1`, the growth in the experiment on BT-549 breast was 98.6%; in the experiment with MDA-MB-435 melanoma, 105%; in the experiment with SW-620 colon it was 107%; in the experiment with MCF7 breast it was 97.2%; with HCT-116 colon, 95%; in the experiment on HCC-2998 colon it was 114%. Also, the growth in the experiment with KM12 colon is 108%.
Consider `Cn1cc(-c2ccc3c(c2)ncn3-c2ccc(CC(=O)Nc3cc(C(C)(C)C)on3)cc2)cn1`, for which the growth in the experiment with BT-549 breast was 31.5%; in the experiment with MDA-MB-435 melanoma, 34.8%; with SW-620 colon it was 33.7%; with MCF7 breast it was 26.9%; in the experiment on HCT-116 colon, 16.6%; in the experiment with HCC-2998 colon, 76.3%. The growth in the experiment with KM12 colon is 16.3%.
On to `O=C(O)c1cn(C2CC2)c2cc(N3CCN(Cc4nnc(Nc5ccccc5)o4)CC3)c(F)cc2c1=O`, for which the growth with BT-549 breast is 98.8%; in the experiment on MDA-MB-435 melanoma, 97.6%; in the experiment on SW-620 colon, 106%; in the experiment with MCF7 breast, 97.7%; with HCT-116 colon it was 91.6%; in the experiment with HCC-2998 colon, 103%. Moreover, the growth in the experiment with KM12 colon is 96.7%.
For `Nc1c(C(=O)Nc2ccccc2)sc2nc3c(cc12)CN(C(=O)OCc1ccccc1)CC3`, the growth in the experiment on BT-549 breast was 52.1%; in the experiment with MDA-MB-435 melanoma, -8.75% (active); in the experiment on SW-620 colon it was 30.1%; in the experiment on MCF7 breast, 21.1%; in the experiment on HCT-116 colon, 28.7%; with HCC-2998 colon it was 77.5%. For the same compound, the growth in the experiment on KM12 colon was 39.1%.
As for `O=C1C(Cl)=C(Nc2ccc3c(c2NC2=C(Cl)C(=O)c4ccccc4C2=O)C(=O)c2ccccc2C3=O)C(=O)c2ccccc21`, the growth in the experiment with BT-549 breast was 42.3%; in the experiment on MDA-MB-435 melanoma, -64.7% (active); with SW-620 colon, 24.7%; in the experiment on MCF7 breast, -7.63% (active); in the experiment on HCT-116 colon, 2.25% (active); in the experiment on HCC-2998 colon, 67%. Further, the growth in the experiment on KM12 colon is 39%.
With `CC(C)CSc1nc(Nc2ccccc2)c(C#N)c(-c2ccc(F)cc2)n1`, the growth in the experiment on BT-549 breast is 28%; with MDA-MB-435 melanoma, 77.4%; with SW-620 colon, 55.2%; with MCF7 breast, 69%; with HCT-116 colon, 7.9% (active); in the experiment with HCC-2998 colon, 69.1%. Besides, in the experiment on KM12 colon, the growth was 73.2%.
As for `COc1ccc(-c2cc(-c3nnc(SCC(=O)Nc4ccc(/C(C)=N\O)cc4)o3)c3ccccc3n2)cc1`, the growth in the experiment on BT-549 breast is 108%; with MDA-MB-435 melanoma, 110%; in the experiment on SW-620 colon, 105%; in the experiment with MCF7 breast, 96.1%; in the experiment with HCT-116 colon, 107%; in the experiment on HCC-2998 colon, 101%. The growth with KM12 colon was 101%.
For `NC(=O)C(O)(c1ccccc1)c1ccccc1`, the growth is 113% in the experiment with BT-549 breast; 103% in the experiment with MDA-MB-435 melanoma; 96% in the experiment on SW-620 colon; 91.5% in the experiment with MCF7 breast; 103% in the experiment with HCT-116 colon; 98.5% with HCC-2998 colon. The growth with KM12 colon was 96.9%.
Turning to `Oc1c(CCl)cc(Cl)cc1Cc1cc(Cl)cc(Cc2cc(Cl)cc(CCl)c2O)c1O`, the growth in the experiment on BT-549 breast was 23.9%; in the experiment on MDA-MB-435 melanoma, 44.1%; in the experiment with SW-620 colon it was 25.5%; in the experiment with MCF7 breast, 8.55% (active); with HCT-116 colon it was 3.12% (active); with HCC-2998 colon it was 19.5%. In the experiment with KM12 colon, the growth is 23.2%.
Turning to `Cc1c(Cl)cccc1NC(=O)c1sc2nc3c(cc2c1N)CCCCC3`, the growth in the experiment on BT-549 breast is 48.7%; in the experiment with MDA-MB-435 melanoma, -0.269% (active); in the experiment with SW-620 colon, 25.3%; with MCF7 breast it was 20.8%; in the experiment on HCT-116 colon, 32.3%; in the experiment on HCC-2998 colon, 55.7%. Besides, in the experiment on KM12 colon, the growth is 24.7%.
